Screens: PubChem, National Center for Advancing Translational Sciences (NCATS)
S2 tox: reduces viability in counter-screen for ATXN expression inhibitors; S2 cells (HEK-293 line with an ATXN2-luciferase reporter) viability, CellTiter-Fluor protease fluorescence, 24 h; Potency, µM (titrated, usually from 56.7 µM), hits mostly cytotoxic; hit rate 0.49% among 400,000; note: nearly all actives have a fitted effect of over 40% in size
DT40 TDP1 CPT: DT40-hTDP1 cell growth loss with CPT; chicken DT40 Tdp1-/-;hTDP1 cells + 20 nM CPT, ATP luminescence, 48 h; Potency, µM (titrated, usually from 46.2 µM), for the others: at the highest dose activity change, negative = growth inhibition, hits mostly inhibitors; hit rate 12% among 420,000; AID 686979; note: % is set by controls: 0 for no effect and ±100 for the full control effect; nearly all actives have a fitted effect of over 55% in size
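Cell growth measured by CellTiter-Glo luminescence after a minimum 48 h, 37 C compound exposure with 20 nM CPT in Tdp1-knockout DT40 cells stably expressing hTDP1, seeded 400/well; qHTS titration format.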
ATXN2 expr inh: inhibitors of ATXN2 expression; HEK-293 ATXN2-luciferase reporter, luminescence, 24 h; Potency, µM (series often up to 57 µM), for the others: at the top dose activity change, negative = inhibition, most hits filed as inhibitors; hit rate 0.72% among 360,000; AID 1745845; note: % is set by controls: 0 for no effect and ±100 for the full control effect; nearly all actives have a fitted effect of over 55% in size
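qHTS (up to 57 uM final) was run with 24 h compound exposure of reporter cells at 37 °C. Each well was multiplexed: SteadyGlo luminescence measured ATXN2-luciferase expression after a fluorogenic Gly-Phe-AFC viability readout (25 uM final).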
HepG2 viability: counter-screen for TGF-b inhibitors: cytotoxicity in HepG2 cells. HepG2 CAGA-GFP viability, ATP luminescence, 18 h. Potency, µM (series often up to 46.1 µM), without a hit: at the top dose activity change, negative = cytotoxicity, most hits filed as cytotoxic. AID 588856. hit rate 0.76% among 410,000
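HepG2 CAGA-GFP cells (1000/well, DMEM with 1% FBS) received compound, then TGF-beta at 500 pg/mL final, and were incubated 18 hours at 37 degrees C. Viability was read by CellTiter-Glo luminescence. Media-only wells were set as complete cell-killing and DMSO as no toxicity.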
TGFb inhibitor: TGF-b pathway inhibition; HepG2 CAGA-GFP TGF-b/SMAD3 reporter, GFP fluorescence, 18 h; TGF-beta stimulated, 500 pg/mL final; Potency, µM (highest dose often 46.1 µM), inactives show at the top dose activity, negative = inhibition, hits mostly inhibitors; hit rate 1.2% among 410,000; note: % is set by controls: 0 for no effect and ±100 for the full control effect; nearly all actives have a fitted effect of over 65% in size
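Inhibition was scored as loss of TGF-beta-induced (500 pg/mL final, 18 hours, 37 degrees C) GFP in HEPG2 cells carrying a CAGA-GFP reporter, in DMEM with 1% FBS. Well GFP was summed per cell; Activity was normalised to unstimulated and stimulated DMSO wells, then concentration-response fitting.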
DT40 TDP1 no CPT: qHTS for Inhibitors of human tyrosyl-DNA phosphodiesterase 1 (TDP1): qHTS in cells in absence of CPT | DT40 Tdp1-/- hTDP1 cells, no CPT, ATP luminescence, 48 h | Potency, µM (titrated, usually from 46.2 µM), without a hit: top-dose activity change, negative = growth inhibition, hits mostly inhibitors | hit rate 15% among 420,000; note: % is set by controls: 0 for no effect and ±100 for the full control effect; nearly all actives have a fitted effect of over 55% in size
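DT40 Tdp1-/-;hTDP1 cells, no CPT (DMSO vehicle only), 400 cells/well; compounds pin-transferred; ≥48 hr, 37 °C; CellTiter-Glo 30 min RT dark, luminescence read.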
* marks the source's active call; other numbers are inactive results; i = inactive; ? = inconclusive; nt = no result shown; ! = a repeat was not active. Most compounds without a hit are left out; they make up all but 17% or so of the library. Calls come from the whole dose curve; as a rule, active = well fitted curve in the direction sought with a large enough effect; inconclusive = small, poorly fitted or top-dose-only effect, or another doubt; inactive = no such curve, though single readings can be large; an effect the other way counts as inactive or inconclusive. Potency is the fitted concentration of half-maximal effect.

SMILES	S2 tox	DT40 TDP1 CPT	ATXN2 expr inh	HepG2 viability	TGFb inhibitor	DT40 TDP1 no CPT
COc1cc2nc(N3CCOCC3)nc(NC3CCN(C)CC3)c2cc1OC	nt	10µM*	nt	nt	nt	16µM*
Cc1ccc(S(=O)(=O)N(CC(=O)N=Nc2c(O)[nH]c3ccccc23)c2ccc(C)c(C)c2)cc1	i	18µM*	-15%	1%	-14%	21µM*
CCCCCCCCCCCCCCCC[n+]1ccc(CC(O)c2c(C)[nH]c3ccccc23)c2ccccc21 (stereo unspecified)	nt	1.6µM*	nt	8.9µM*	?	1.3µM*
COc1ccc(C#Cc2cccc(-c3nc(C(=O)NCc4ccc(Oc5ccccc5)cc4)cc4c3[C@@H](CCO)N(S(=O)C(C)(C)C)C4)c2)cc1OC (stereo partly specified)	32µM*	?	?	16µM*	?	?
CC(=O)Nc1ccc2c(c1)Cc1ccc(Cl)cc1-2	i	-12%	11%	-17%	0%	-7%
Cc1ccccc1NC(=O)c1c(-c2ccccc2)noc1C	i	12µM*	-14%	-22%	3%	9.2µM*
Cc1ccc(C(=O)OCC(=O)Nc2ccccc2)cc1NC(=O)c1ccco1	i	-9%	15%	-2%	-5%	-4%
COc1ccc(-n2ccnc2SCC(=O)NCc2ccc(F)cc2)c(OC)c1	i	?	-43%	-30%	-12%	-67%
COC(=O)c1ccc2nc(-c3cccc(Cl)c3)c(Cc3cccc(Cl)c3)n2c1	i	4.6µM*	9%	nt	nt	?
CCc1nc2ccc(C(=O)NC3CCN(Cc4ccccc4)CC3)cn2c1N(C)Cc1cccs1	?	?	-2%	-41%	?	16µM*
CCC(C)NC(=O)Cc1c(OC)ccc2cc(Br)ccc12 (stereo unspecified)	i	-4%	nt	5%	-2%	?
CC(=O)Nc1ccc2c(c1)Cc1cc(N3C(=O)C=CC3=O)ccc1-2	?	1µM*	?	-72%	16µM*	1.3µM*
COc1ccc(CCn2c(C)cc(C(=O)CSc3nc(N)cc(=O)[nH]3)c2C)cc1	i	12µM*	?	-32%	-11%	12µM*
COc1ccc(S(=O)(=O)N2CCC(C(=O)NCC(=O)Nc3c(C)cccc3C)CC2)cc1OC	i	-12%	?	1%	-18%	?
CCN(CC)S(=O)(=O)c1ccc(NC(=O)c2nn(C)c3c2CSc2ccccc2-3)cc1	nt	?	nt	-25%	2%	18µM*
O=C(Nc1ccccc1SC(=O)c1ccccc1)c1ccccc1	?	3.3µM*	nt	-31%	-23%	4.6µM*
CN(c1ccccc1)S(=O)(=O)c1ccc(C(=O)Nc2nnc(-c3ccc(F)cc3)o2)cc1	i	9.2µM*	?	-41%	0%	6.5µM*
Cc1cc(C)c(NC(=O)CSCc2nc3sc(C)c(C)c3c(=O)[nH]2)c(Cl)c1	i	?	-21%	-6%	0%	?
O=C(NC1CC(=O)c2sccc21)c1cccc(C(F)(F)F)c1 (stereo unspecified)	i	7%	-8%	-39%	-15%	-5%
COc1ccc(C2C=C(c3ccccc3)Nc3nc(NC(=O)/C=C/c4ccccc4)nn32)cc1 (stereo unspecified)	i	9.2µM*	2%	-43%	-3%	7.3µM*
Nc1cc(=O)[nH]c(SCC(=O)N2CCC(Cc3ccccc3)CC2)n1	i	-25%	-14%	-6%	-24%	?
